Assay results from PubChem BioAssay (Tox21).
Records with an inconclusive call do not appear. Active and inactive are the calls of the source. Unless noted, calls follow the shape of the dose curve; as a rule, active = well fitted curve in the direction sought with a large enough effect in the repeat runs; inconclusive = weak or mixed curves; inactive = no such curve, though single readings can be large; an effect the other way counts as inactive or inconclusive.

Columns and labels:
[1] = A CellTox Green Cytotoxicity Assay to monitor cytotoxicity in HEK293 cells - 16 hour (AID 1224888); also: nearly all actives have a fitted effect of over 35% in size
In short: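 Fluorescence intensity, read at 0, 8, 16, 24, 32 and 40 h of compound treatment, reflected dye binding to DNA of dead HEK293 cells; compounds (23 nL, DMSO) were added 5 h after plating cells with reagent.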

[2] = qHTS RealTime-Glo MT Cell Viability Assay in HepG2 cells - 0 hour (AID 1224889); also: nearly all actives have a fitted effect of over 50% in size
In short: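 HepG2 cells were seeded at 600 cells/well together with NanoLuc luciferase and a cell-permeant prosubstrate, preincubated 5 h at 37 C/5% CO2, then pin-dosed with compounds in DMSO. Nonlytic luminescence from viable cells was read at each time point.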

[3] = A CellTox Green Cytotoxicity Assay to monitor cytotoxicity in HepG2 cells - 8 hour (AID 1224890); also: nearly all actives have a fitted effect of over 45% in size
In short: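 Using 1536-well format, dye-containing HepG2 suspension was seeded, allowed 5 h at 37 C/5% CO2, dosed by pintool with compounds, positive and negative controls, and imaged for fluorescence across 40 h.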

[4] = qHTS assay to identify small molecule antagonists of the androgen receptor (AR) signaling pathway using the MDA cell line in the presence of 0.5 nM R1881 - cell viability counter screen (AID 1259242); also: nearly all actives have a fitted effect of over 45% in size
In short: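 Viability of MDA-kb2 cells was multiplexed with the luciferase AR readout; after 16 hr with compounds and R1881 at 0.5 nM final, CellTiter-Fluor fluorescence was recorded.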

[5] = biological target: Androgen receptor (Homo sapiens) (UniProt P10275); assay: qHTS assay to identify small molecule antagonists of the androgen receptor (AR) signaling pathway using the MDA cell line in the presence of 0.5 nM R1881 (AID 1259243); also: nearly all actives have a fitted effect of over 50% in size
Chain of Androgen receptor (Homo sapiens) (P10275 whole entry, looked up): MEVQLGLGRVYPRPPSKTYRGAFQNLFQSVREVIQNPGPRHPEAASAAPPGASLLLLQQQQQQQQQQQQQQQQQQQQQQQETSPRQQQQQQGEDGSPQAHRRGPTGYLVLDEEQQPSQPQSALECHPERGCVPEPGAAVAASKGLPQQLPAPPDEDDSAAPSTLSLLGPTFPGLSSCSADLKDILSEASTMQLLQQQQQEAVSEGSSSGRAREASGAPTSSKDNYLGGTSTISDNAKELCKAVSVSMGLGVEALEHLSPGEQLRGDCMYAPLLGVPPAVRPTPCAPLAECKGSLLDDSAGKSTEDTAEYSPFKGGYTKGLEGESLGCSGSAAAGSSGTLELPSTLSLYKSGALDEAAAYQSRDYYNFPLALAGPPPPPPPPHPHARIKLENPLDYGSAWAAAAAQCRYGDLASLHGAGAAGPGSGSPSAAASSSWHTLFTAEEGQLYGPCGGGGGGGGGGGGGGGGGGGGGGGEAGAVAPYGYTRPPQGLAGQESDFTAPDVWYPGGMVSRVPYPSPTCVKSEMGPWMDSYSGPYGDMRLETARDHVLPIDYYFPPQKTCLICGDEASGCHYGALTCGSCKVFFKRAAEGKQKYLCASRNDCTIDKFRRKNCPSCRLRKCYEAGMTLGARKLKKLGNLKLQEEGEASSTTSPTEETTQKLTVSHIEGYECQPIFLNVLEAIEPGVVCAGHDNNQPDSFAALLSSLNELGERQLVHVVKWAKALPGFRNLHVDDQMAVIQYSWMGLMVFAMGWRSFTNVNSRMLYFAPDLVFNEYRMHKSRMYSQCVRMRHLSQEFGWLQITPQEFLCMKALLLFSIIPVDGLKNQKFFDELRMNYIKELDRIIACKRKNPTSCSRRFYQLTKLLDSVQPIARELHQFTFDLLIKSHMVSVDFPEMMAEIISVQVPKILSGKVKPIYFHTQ
In short: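 Reporter cells cultured without CO2 receive test chemicals, then 0.5 nM R1881 final; after 16 hr at 37C, ONE-Glo is added and light output recorded.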

[6] = biological target: Estrogen receptor (Homo sapiens) (UniProt P03372); assay: qHTS assay to identify small molecule antagonists of the estrogen receptor alpha (ER-alpha) signaling pathway using the BG1 cell line in the presence of 0.1 nM 17-beta-estradiol (AID 1259244); also: nearly all actives have a fitted effect of over 50% in size
Chain of Estrogen receptor (Homo sapiens) (P03372 whole entry, looked up): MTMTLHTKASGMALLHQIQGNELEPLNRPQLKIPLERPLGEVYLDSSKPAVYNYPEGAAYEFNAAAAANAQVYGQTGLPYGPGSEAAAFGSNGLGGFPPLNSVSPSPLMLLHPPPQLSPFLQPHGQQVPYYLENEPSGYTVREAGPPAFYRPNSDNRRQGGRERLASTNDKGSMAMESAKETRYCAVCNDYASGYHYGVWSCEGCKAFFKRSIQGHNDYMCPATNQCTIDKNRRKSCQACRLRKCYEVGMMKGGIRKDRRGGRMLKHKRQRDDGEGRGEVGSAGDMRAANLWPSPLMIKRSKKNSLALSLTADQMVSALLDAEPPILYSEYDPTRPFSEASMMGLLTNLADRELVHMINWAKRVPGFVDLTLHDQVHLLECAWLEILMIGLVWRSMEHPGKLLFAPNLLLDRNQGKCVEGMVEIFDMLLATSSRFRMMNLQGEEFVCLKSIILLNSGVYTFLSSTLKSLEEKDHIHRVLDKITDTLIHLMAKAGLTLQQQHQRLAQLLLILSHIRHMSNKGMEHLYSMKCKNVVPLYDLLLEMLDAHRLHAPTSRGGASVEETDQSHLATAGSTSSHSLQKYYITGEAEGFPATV
In short: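 Estradiol at 0.1 nM (final) stimulates the endogenous ER-alpha of VM7Luc4E2 cells carrying an ERE-driven luciferase; compounds are co-incubated 22 h at 37C and luciferase output quantified by luminescence.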

[7] = qHTS assay to identify small molecule HDAC inhibitors (AID 1259364);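 also: wild-type HCT-116 cells with endogenous class I/II HDAC activity; top concentration of the series differs between compounds; nearly all actives have a fitted effect of over 45% in size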
In short: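 Read-out: luminescence of HDAC-Glo I/II reagent, 30 min RT, reflecting class I/II deacetylase activity in whole HCT-116 cells pre-exposed 2 h to DMSO-dissolved compounds.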

[8] = qHTS assay to identify small molecule HDAC inhibitors - cell viability counter screen (AID 1259365); also: series mostly up to about 92 µM; nearly all actives have a fitted effect of over 50% in size
In short: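 Wild-type HCT-116 cells, 1,500/well, cultured overnight, then compound-treated 2 h at 37 C. Viability measured as ATP luminescence with CellTiter-Glo after 30 min at room temperature.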

[9] = qHTS assay to identify small molecule agonists of the sonic hedgehog signaling (Shh) pathway - cell viability counter screen (AID 1259366); also: nearly all actives have a fitted effect of over 50% in size
In short: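 NIH/3T3-derived Gli1-Luc reporter cells, 2,000 per well, received compound after 4 h and were treated about 23 h at 37C. Viability measured in the same wells by CellTiter-Fluor fluorescence after 1 h.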

[10] = qHTS assay to identify small molecule antagonists of the sonic hedgehog signaling (Shh) pathway - cell viability counter screen (AID 1259367); also: nearly all actives have a fitted effect of over 55% in size
In short: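 Cells: 3T3 Gli1-Luc, 2,000/well, 4 hr pre-incubation. Compounds in DMSO, then conditioned medium. Incubation 24 hr, 37C, 5% CO2. CellTiter-Fluor at 23 hr, 1 hr, fluorescence.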

[11] = qHTS assay to identify small molecule antagonists of the sonic hedgehog signaling (Shh) pathway (AID 1259369; calls by dose curve; also: nearly all actives have a fitted effect of over 45% in size)
In short: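 For antagonist detection, the reporter line received test compounds together with conditioned medium, incubated 24hr at 37 C, 5% CO2, then luminescence was recorded following 30min room-temperature luciferase reagent incubation.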

[12] = biological target: Estrogen receptor beta (Homo sapiens) (UniProt Q92731); assay: qHTS assay to identify small molecule agonists of the estrogen receptor beta (ER-beta) signaling pathway (AID 1259377; active = well fitted activation curve with a large enough effect in the signal ratio in the repeat runs, not every such curve was filed as active; the % refers to the signal ratio)
Chain of Estrogen receptor beta (Homo sapiens) (Q92731 whole entry, looked up): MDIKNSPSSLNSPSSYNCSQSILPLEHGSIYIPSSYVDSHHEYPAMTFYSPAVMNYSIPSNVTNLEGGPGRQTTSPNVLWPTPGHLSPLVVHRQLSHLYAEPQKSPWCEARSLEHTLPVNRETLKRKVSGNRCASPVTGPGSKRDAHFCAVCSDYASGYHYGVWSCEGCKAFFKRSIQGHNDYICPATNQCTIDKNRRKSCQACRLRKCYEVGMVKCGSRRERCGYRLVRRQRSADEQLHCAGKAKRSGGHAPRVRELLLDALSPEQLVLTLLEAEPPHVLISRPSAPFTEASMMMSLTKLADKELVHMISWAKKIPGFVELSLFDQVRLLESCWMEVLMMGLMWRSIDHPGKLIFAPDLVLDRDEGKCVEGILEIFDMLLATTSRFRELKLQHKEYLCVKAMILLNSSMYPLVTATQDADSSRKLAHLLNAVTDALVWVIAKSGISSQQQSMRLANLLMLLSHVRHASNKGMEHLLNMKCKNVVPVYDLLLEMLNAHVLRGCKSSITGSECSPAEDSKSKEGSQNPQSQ
In short: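 ER-beta-UAS-bla HEK293T cells in medium with 2% charcoal-stripped FBS were exposed to compounds for 16 h at 37C. Beta-lactamase reporter activity was read as fluorescence after 2 h with LiveBLAzer B/G FRET substrate at room temperature.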

[13] = biological target: Estrogen receptor beta (Homo sapiens) (UniProt Q92731); assay: qHTS assay to identify small molecule antagonists of the estrogen receptor beta (ER-beta) signaling pathway (AID 1259378; active = well fitted inhibition curve with a large enough effect in the signal ratio in the repeat runs, not every such curve was filed as active; the % refers to the signal ratio)
In short: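 Antagonist mode: compounds added to beta-lactamase reporter HEK293T ER-beta-UAS cells stimulated with E2 (1nM final), 16 hr at 37C. LiveBLAzer B/G FRET substrate, 2 hours room temperature, fluorescence read-out.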

[14] = qHTS assay to identify small molecule agonists of the estrogen receptor beta (ER-beta) signaling pathway - cell viability counter screen (AID 1259380); also: nearly all actives have a fitted effect of over 30% in size
In short: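 CellTiter-Glo read, 30 min RT, same wells as bla assay; cells ER-beta-UAS-bla HEK293T; 16 hr compound, 37C; medium 2% charcoal-stripped FBS.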

[15] = biological target: Androgen receptor (Homo sapiens) (UniProt P10275); assay: qHTS assay to identify small molecule agonists of the androgen receptor (AR) signaling pathway in the presence of an antagonist (AID 1259381; calls by dose curve; also: nearly all actives have a fitted effect of over 15% in size)
In short: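 Test compounds at 15 concentrations were incubated for 16hr with MDA-kb2 reporter cells in presence of 3.0uM nilutamide (final). Signal: ONE-Glo luciferase luminescence.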

[16] = qHTS assay to identify small molecule antagonists of the estrogen receptor alpha (ER-alpha) signaling pathway using the BG1 cell line in the presence of 0.1 nM 17-beta-estradiol - cell viability counter screen (AID 1259241); also: nearly all actives have a fitted effect of over 40% in size
In short: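 VM7Luc4E2 cells (endogenous full-length ER-alpha, 4xERE-luciferase), cultured 5 days in charcoal-stripped serum, exposed to compounds with 0.1 nM 17beta-estradiol (final) for 22 hr at 37C. Viability read in same wells as live-cell protease fluorescence after 30 min.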

[17] = qHTS assay to identify small molecule agonists of the sonic hedgehog signaling (Shh) pathway (AID 1259368; calls by dose curve;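 also: NIH/3T3-derived 3T3Gli1-Luc cells carrying a stable Gli1-driven firefly luciferase reporter; series mostly up to about 92 µM; nearly all actives have a fitted effect of over 15% in size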)
In short: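 A Gli1 transcriptional response element controlled firefly luciferase in 3T3Gli1-Luc cells. Compounds and a positive control were added 4 hr after plating, and cells were incubated a further 24 hr at 37 C before luminescence detection.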

[18] = qHTS assay to identify small molecule agonists of the androgen receptor (AR) signaling pathway in the presence of an antagonist - cell viability counter screen (AID 1259379);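 also: MDA-kb2 human breast cancer cells carrying an MMTV luciferase reporter; series mostly up to about 92 µM; nearly all actives have a fitted effect of over 25% in size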
In short: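 Seed MDA-kb2 at 3,000 cells/well; incubate 5 hr, 37C, 0% CO2. Add nilutamide to 3.0uM final, then pin compounds at 15 concentrations. Incubate 16 hr. Add CellTiter-Fluor at 15 hr, read fluorescence after 1 hr.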

[19] = qHTS assay to identify small molecule antagonists of the estrogen receptor beta (ER-beta) signaling pathway - cell viability counter screen (AID 1259382);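 also: HEK293T cells carrying ER-beta-UAS-bla reporter stimulated with estradiol; series mostly up to about 92 µM; nearly all actives have a fitted effect of over 55% in size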
In short: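 In this multiplexed counter screen, cells were seeded at 2,000 per well in medium with 2% charcoal-stripped FBS and incubated 6 hr before compound and 1nM final E2 were added. Sixteen hours later, ATP-based luminescence reported viability.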

[20] = qHTS assay to identify small molecule phospholipidosis (PLD) inducers (AID 1259344; active = well fitted curve in the direction sought with a large enough effect; an effect the other way counts as inactive or inconclusive)
In short: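 Phospholipidosis is scored by imaging LipidTOX-stained pits in HepG2 cells exposed to compound for 24 h at 37 C; pit counts and integrated intensities per well and per cell serve as outputs.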
% is scaled to controls: 0 for no effect and ±100 for the full control effect.

COC(=O)CCCCC(CCSS/C(CCO)=C(\C)N(C=O)Cc1cnc(C)nc1N)SC(C)=O (centres undefined)
inactive: Potency [1] | Potency [2] | Potency [3] | outcome [4] | Potency [5] | outcome [6] | Potency [7] | outcome [8] | outcome [9] | outcome [10] | Potency [11] | Potency [12] | Potency [13] | outcome [14] | outcome [15]

C=Cc1ccc(C(C)(C)C)cc1
inactive: Potency [1] | Potency [2] | Potency [3] | outcome [16] | outcome [10] | outcome [17] | Potency [11] | outcome [18] | outcome [14] | outcome [19]

Cc1c(Cl)cccc1Cl
inactive: Potency [1] | Potency [2] | Potency [3] | outcome [16] | outcome [6] | outcome [8] | outcome [9] | outcome [17] | Potency [11] | Potency [12] | Potency [13] | outcome [18] | outcome [14]

C=C(C)C1CC=C(C)C(=O)C1 (centres undefined)
inactive: Potency [1] | Potency [2] | Potency [3] | outcome [16] | outcome [8] | outcome [10] | outcome [17] | Potency [11] | Potency [12] | Potency [13] | outcome [18] | outcome [14] | outcome [19]

CN(C)CCN(C)CCO
inactive: Potency [1] | Potency [2] | Potency [3] | outcome [16] | outcome [6] | outcome [10] | outcome [17] | Potency [11] | Potency [12] | Potency [13] | outcome [18] | outcome [14] | outcome [19]

CC(Oc1cc(Cl)ccc1Cl)C(=O)O (centres undefined)
inactive: Potency [1] | Potency [2] | Potency [3] | outcome [4] | Potency [5] | Potency [7] | outcome [8] | outcome [9] | outcome [10] | outcome [17] | Potency [11] | Potency [12] | Potency [13] | outcome [18] | outcome [14] | outcome [15] | outcome [19]

OCC1CCC(CO)CC1 (centres undefined)
inactive: Potency [1] | Potency [2] | Potency [3] | outcome [4] | Potency [5] | outcome [6] | Potency [7] | outcome [10] | outcome [17] | Potency [11] | Potency [12] | Potency [13] | outcome [14] | outcome [15] | outcome [19]

NCC1(Cc2noc(=O)[nH]2)CCCCC1
inactive: Potency [1] | Potency [2] | Potency [3] | outcome [16] | outcome [6] | Potency [7] | outcome [8] | outcome [9] | outcome [10] | Potency [11] | Potency [12] | Potency [13] | outcome [18] | outcome [14] | outcome [19]

COC(C)(OC)OC
inactive: Potency [1] | Potency [2] | Potency [3] | outcome [4] | Potency [5] | outcome [6] | Potency [7] | outcome [8] | outcome [9] | outcome [10] | outcome [17] | Potency [11] | outcome [15] | outcome [19]

CC(=O)O[C@@H]1CC2CCC1(C)C2(C)C (some centres undefined)
inactive: Potency [1] | Potency [2] | Potency [3] | outcome [4] | Potency [5] | outcome [20] | Potency [7] | outcome [8] | outcome [9] | outcome [10] | outcome [17] | Potency [11] | Potency [12] | Potency [13] | outcome [18] | outcome [14] | outcome [15] | outcome [19]

O=C(O)[C@H](O)c1ccccc1
inactive: Potency [1] | Potency [2] | Potency [3] | outcome [4] | outcome [6] | outcome [20] | Potency [7] | outcome [8] | outcome [9] | outcome [10] | outcome [17] | Potency [11] | outcome [18] | outcome [14] | outcome [19]

C[C@@H](O)C(=O)O
inactive: Potency [1] | Potency [2] | Potency [3] | outcome [4] | outcome [6] | Potency [7] | outcome [8] | outcome [9] | outcome [10] | outcome [17] | Potency [11] | outcome [18] | outcome [14] | outcome [19]

Cc1cc(-c2ccccc2)nnc1NCCN1CCOCC1
inactive: Potency [1] | Potency [2] | Potency [3] | outcome [4] | outcome [6] | Potency [7] | outcome [8] | outcome [9] | outcome [10] | outcome [17] | Potency [11] | Potency [12] | Potency [13] | outcome [14] | outcome [19]

CC(=O)OCC(=O)Nc1cc(C#N)cc(NC(=O)COC(C)=O)c1Cl
inactive: Potency [1] | Potency [2] | Potency [3] | outcome [4] | outcome [6] | PLD induction [20] -3.87% [at 7.66 µM] | outcome [8] | outcome [9] | outcome [10] | outcome [17] | Potency [11] | Potency [12] | Potency [13] | outcome [19]

CCn1cc(C(=O)O)c(=O)c2cnc(N3CCCC3)nc21
inactive: activity change [1] 2.01% [at 6.97 µM, stronger effect = higher value] | activity change, negative = cytotoxicity [2] -5.5% [at 6.97 µM] | cytotoxicity increase [3] 3.53% [at 6.97 µM] | activity change, negative = cytotoxicity [16] -1.69% [at 8.39 µM] | outcome [20] | activity change, negative = inhibition [7] 0.504% [at 8.39 µM] | activity change, negative = cytotoxicity [8] 0.53% [at 8.39 µM] | viability change, negative = cytotoxic [10] -1.09% [at 8.39 µM] | activity change [17] 1.04% [at 8.39 µM] | activity change, negative = inhibition [11] 29.2% [at 8.39 µM] | activation [12] 4.52% [at 8.39 µM] | activity, negative = inhibition [13] 15.3% [at 8.39 µM] | activity change, negative = cytotoxicity [18] 0.387% [at 8.39 µM] | activity change, negative = cytotoxicity [14] 2.48% [at 8.39 µM] | activity change, negative = cytotoxicity [19] 13.9% [at 8.39 µM]

COc1nc(N)nc2nc[nH]c12
inactive: Potency [1] | Potency [2] | Potency [3] | outcome [4] | outcome [6] | Potency [7] | outcome [9] | outcome [10] | Potency [11] | Potency [12] | Potency [13] | outcome [18] | outcome [14]

Nc1nnnn1-c1ccccc1
inactive: Potency [1] | Potency [2] | outcome [4] | outcome [6] | outcome [20] | Potency [7] | outcome [8] | outcome [9] | outcome [10] | outcome [17] | Potency [11] | Potency [13] | outcome [18] | outcome [14] | outcome [19]
